# Measurements as given in PubChem BioAssay.
# Calls of active or inactive are those of the source.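 How the source made its calls, unless noted: active means visually confirmed hit in the image check and inhibition above 20%; inconclusive means visually confirmed hit but inhibition not above 20%; inactive means no visual hit in the image check.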
# Tests used:
# [1] = inhibitors of TNFa-induced NFkB p65 translocation, primary screen, imaging, HUVEC, MLSMR starter and 10KST1 sets (AID 438;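 active means inhibition above 20% together with a positive visual image hit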;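 further: compound added about 3h40 before a 20 min TNFalpha stimulation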;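 on inhibition: signal is the nuclear over cytoplasmic p65 intensity ratio per well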); settings: HUVEC TNFa-induced p65 nuclear translocation; cell count: measured here: nuclei count (cytotoxicity indicator), at 2.08 µM; inhibition: at 2 µM, stronger effect = higher value, 0% TNFa-plus-vehicle, 100% no-TNFa wells
# [2] = inhibitors of mutant huntingtin aggregation, primary screen, imaging, exon1htt(103Q)mCFP cells, high-content imaging (AID 483;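 active means visual image review flags a hit and inhibition of aggregation exceeds 20%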;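 further: compound exposure lasted 3 days before fixation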;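 on nuclei count: percent of the per-plate median nuclei count of sample wells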); settings: exon1htt(103Q)mCFP cell line, aggregate imaging, at 2 µM; inhibition of aggregation: stronger effect = higher value; nuclei count: measured here: cell count, toxicity
# [3] = inhibitors of E-selectin induction by TNFa, primary screen, imaging, HUVEC, immunofluorescence, MLSMR starter and 10KST1 sets (AID 487); settings: HUVEC TNFalpha-induced E-selectin immunofluorescence imaging, at 2 µM; inhibition: stronger effect = higher value; nuclei count: measured here: cell number, toxicity;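 on inhibition: signal is fraction of cell area covered by stained E-selectin grains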;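 on nuclei count: 100% = median nuclei count of all wells on the same plate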
# [4] = biological target: Voltage-gated potassium channel subunit beta-2 (Rattus norvegicus) (UniProt P62483); test: KvBeta enzyme negative modulators, primary screen, biochemical, NADPH fluorescence (AID 622;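 active means fluorescence slope higher than the sample average by over 3 SD, cut at about -0.22 in these data, passing the limit was not always enough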;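 further: slope of raw intensity against log time taken from 70 to 1610 s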); settings: recombinant KvBeta, 4-cyanobenzaldehyde reduction, at 10 µM, stronger effect = higher value
# Chain of Voltage-gated potassium channel subunit beta-2 (Rattus norvegicus) (P62483 whole entry, looked up): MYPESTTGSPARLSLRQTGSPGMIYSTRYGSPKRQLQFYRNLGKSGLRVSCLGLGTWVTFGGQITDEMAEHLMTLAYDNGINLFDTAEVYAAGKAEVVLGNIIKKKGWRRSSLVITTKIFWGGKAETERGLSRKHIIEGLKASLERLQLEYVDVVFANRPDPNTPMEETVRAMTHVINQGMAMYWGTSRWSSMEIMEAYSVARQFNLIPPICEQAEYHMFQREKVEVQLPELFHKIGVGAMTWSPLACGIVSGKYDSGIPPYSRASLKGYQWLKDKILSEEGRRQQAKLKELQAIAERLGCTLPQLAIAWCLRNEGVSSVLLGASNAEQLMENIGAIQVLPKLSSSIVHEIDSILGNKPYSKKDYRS
# [5] = biological target: Voltage-gated potassium channel subunit beta-2 (Rattus norvegicus) (UniProt P62483); test: KvBeta positive modulators, primary screen, biochemical, NADPH fluorescence (AID 623;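 active means NADPH fluorescence slope more negative than the mean of all samples by about 3 SD, 99.7% confidence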;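 further: fluorescence intensity change per second fitted from 20 to 320 s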); settings: Recombinant KvBeta, NADPH fluorescence decrease slope, 10 min; at 10 µM; stronger effect = lower value
# [6] = biological target: Alpha-2C adrenergic receptor (Homo sapiens) (UniProt P18825); test: modulators of alpha2C/GIRK thallium flux, primary screen, cell-based, HEK293 alpha2C/GIRK1/2 (AID 624;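 active means fluorescence slope after compound addition differing from the mean of all screened samples at 99.7% confidence, in either direction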;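 further: slope of fluorescence ratio to pre-addition baseline per second over 15 to 24 s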); settings: thallium flux BTC fluorescence, at 10 µM, actives lie on both sides
# Chain of Alpha-2C adrenergic receptor (Homo sapiens) (P18825 whole entry, looked up): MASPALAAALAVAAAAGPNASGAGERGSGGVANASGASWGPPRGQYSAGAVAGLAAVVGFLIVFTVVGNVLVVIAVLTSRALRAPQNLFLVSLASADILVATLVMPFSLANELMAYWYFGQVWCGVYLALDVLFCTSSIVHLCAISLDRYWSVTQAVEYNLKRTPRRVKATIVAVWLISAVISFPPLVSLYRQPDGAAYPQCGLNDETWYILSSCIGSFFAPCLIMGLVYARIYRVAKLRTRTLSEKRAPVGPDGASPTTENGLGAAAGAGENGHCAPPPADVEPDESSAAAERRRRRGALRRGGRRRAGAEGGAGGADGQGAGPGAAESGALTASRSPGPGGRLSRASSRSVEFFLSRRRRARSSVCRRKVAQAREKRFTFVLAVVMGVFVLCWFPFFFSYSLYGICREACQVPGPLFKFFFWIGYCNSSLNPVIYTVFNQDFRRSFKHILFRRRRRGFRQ
# [7] = inhibitors of Sendai virus-induced IRF3 signaling, primary screen, TLR/RLR signaling modifier project, cell-based, Sendai virus stimulus, luciferase, 10K MLSCN set (AID 602276;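 active means inhibition at or above 50% at 10 µM; inactive means inhibition below 50%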;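 further: firefly luciferase from ISG56 promoter only with Renilla not read in this screen; 0% = Sendai virus plus DMSO and 100% = medium plus DMSO without virus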); settings: HEK293 RL24 IRF3 luciferase reporter, at 10 µM, stronger effect = higher value
# [8] = inhibitors of poly I:C-induced TLR3 signaling, primary screen, cell-based, poly I:C stimulus, luciferase, 10K MLSCN set (AID 602277;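 active means inhibition of the reporter signal at or above 50%; inactive means inhibition below 50%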); settings: HEK293-TLR3 RL24 IRF3 luciferase reporter, at 10 µM, stronger effect = higher value
SMILES,cell count [1],inhibition [1],inhibition of aggregation [2],nuclei count [2],inhibition [3],nuclei count [3],fluorescence slope [4],NADPH fluorescence slope [5],slope [6],inhibition [7],inhibition [8]
NCCN1CCN(CCN)CC1,728,-10% (inactive),-4.6% (inactive),116%,-23.9% (inactive),132%,-0.436 (inactive),-1.1e-05 (inactive),0.00707 (inactive),12.2% (inactive),18.8% (inactive)
COc1cc(C(=O)NCCc2ccc3c(c2)OCCO3)ccc1OCC(=O)N1CCOCC1,632,2.4% (inactive),11.3% (inactive),87.3%,-76.6% (inactive),96.6%,-0.298 (inactive),-5.4e-05 (inactive),0.00507 (inactive),14.7% (inactive),15.3% (inactive)
C=CCN1C(=O)CS/C1=N/c1nccs1,785,-8.5% (inactive),3.5% (inactive),107%,-5.5% (inactive),101%,-0.459 (inactive),-1.1e-05 (inactive),0.00406 (inactive),15.5% (inactive),14.3% (inactive)
COc1ccc2c(CC(=O)Nc3ccc(OC)c(NS(=O)(=O)c4ccc(F)cc4)c3)coc2c1,403,-1.4% (inactive),2.9% (inactive),116%,-29.3% (inactive),100%,-0.275 (inactive),-8.3e-06 (inactive),0.00715 (inactive),9% (inactive),18.5% (inactive)
CC(C)NC(=O)c1ccc2c(c1)nnn2C,836,8.2% (inactive),4.8% (inactive),104%,-59.5% (inactive),116%,-0.471 (inactive),2.3e-05 (inactive),0.0055 (inactive),-4.12% (inactive),11.6% (inactive)
O=C(NCN1CCCCC1)c1cccnc1,327,7% (inactive),-1.5% (inactive),87.9%,-20% (inactive),92.8%,-0.488 (inactive),-4.4e-05 (inactive),0.00701 (inactive),5.02% (inactive),35.7% (inactive)
Cc1nc2cc(N3CCCCC3)c(NC(=O)c3cccnc3)cc2c(=O)n1Cc1ccccc1,751,-10.1% (inactive),1.2% (inactive),93.3%,-2% (inactive),99.1%,-0.167 (inactive),2.6e-06 (inactive),0.00435 (inactive),-3.36% (inactive),-14% (inactive)
Cc1ccc(Nc2nc(CSc3nnc(-c4cccs4)o3)cs2)cc1,444,-0.2% (inactive),31.6% (inactive),110%,16.3% (inactive),113%,-0.408 (inactive),-1.4e-05 (inactive),0.00487 (inactive),-22% (inactive),-60.6% (inactive)
CCOC(=O)CN(C(=O)c1ccccc1)c1ccccc1C,600,-2.5% (inactive),-11.5% (inactive),108%,36% (inactive),72.6%,-0.419 (inactive),1.1e-05 (inactive),0.00342 (inactive),3.43% (inactive),31% (inactive)
COCCCN(C)C1CCN(C(=O)Nc2ccc(F)cc2)CC1,610,-1.3% (inactive),-8.7% (inactive),108%,-49.7% (inactive),102%,-0.582 (inactive),-1.9e-06 (inactive),0.00654 (inactive),11% (inactive),36.9% (inactive)
CCn1nccc1C(=O)Nc1cc(Cl)ccc1Cl,633,8.3% (inactive),6.7% (inactive),57.3%,22.2% (inactive),106%,-0.385 (inactive),-5e-05 (inactive),0.00378 (inactive),1.68% (inactive),15.9% (inactive)
C=CCNC(=O)CN(c1cccc(Br)c1)S(C)(=O)=O,322,-0.5% (inactive),13.9% (inactive),95.4%,21.4% (inactive),115%,-0.509 (inactive),2.5e-05 (inactive),0.00557 (inactive),8.3% (inactive),14.4% (inactive)
O=C(CCNC(=O)c1ccc(Br)o1)NC1CCCC1,507,-18.2% (inactive),35.3% (inactive),77.7%,-29.9% (inactive),87.3%,-0.365 (inactive),-5e-05 (inactive),0.00549 (inactive),14.4% (inactive),13.1% (inactive)
O=C(Oc1ccccc1)c1cccc(COC(=O)c2cnccn2)c1,385,-1.6% (inactive),7.9% (inactive),103%,20.7% (inactive),105%,-0.425 (inactive),-5.1e-05 (inactive),0.00507 (inactive),5.8% (inactive),3.65% (inactive)
CN(C)c1ccc(NC(=O)Cn2cc3c(n2)CCCC3)cc1,757,-11% (inactive),17.1% (inactive),101%,-27.2% (inactive),103%,-0.406 (inactive),-4.3e-05 (inactive),0.00475 (inactive),-2.34% (inactive),-8.59% (inactive)
c1cn(C23CC4CC(CC(C4)C2)C3)cn1,362,0.8% (inactive),-9.2% (inactive),108%,45.7% (inactive),110%,-0.489 (inactive),-5.6e-05 (inactive),0.00411 (inactive),11.8% (inactive),16.7% (inactive)
N#CCc1c(C#N)c(N)nc(N2CCN(S(=O)(=O)c3ccccc3)CC2)c1C#N,349,1.3% (inactive),-7.2% (inactive),96.4%,14.3% (inactive),108%,-0.427 (inactive),-4.2e-05 (inactive),0.00665 (inactive),11% (inactive),34.3% (inactive)
Cc1cc(C(F)(F)F)nc(SCC(=O)NC2=NC(=O)C(C)S2)n1 (centres undefined),370,6.1% (inactive),4.5% (inactive),109%,19.6% (inactive),99%,-0.457 (inactive),-1.9e-05 (inactive),0.00515 (inactive),-20.9% (inactive),-16.9% (inactive)
CCc1nc2sc(C)c(C)c2c(=O)n1CCO,396,7.2% (inactive),10.8% (inactive),81.4%,-64.6% (inactive),103%,-0.422 (inactive),1.1e-05 (inactive),0.00292 (inactive),5.69% (inactive),32% (inactive)
CN1CCCN(CC(O)COCc2cccs2)CC1 (centres undefined),489,-6.7% (inactive),-19.8% (inactive),108%,-66% (inactive),153%,-0.489 (inactive),-3.2e-05 (inactive),0.00614 (inactive),-7.31% (inactive),24.2% (inactive)
O=C(c1cc2cc(Cl)cc(Cl)c2oc1=O)N1CCOCC1,275,13.1% (inactive),-12% (inactive),87.4%,-63.2% (inactive),110%,-0.48 (inactive),-6.7e-05 (inactive),0.0058 (inactive),26.9% (inactive),30.3% (inactive)
O=C(c1cc(-c2cccc(O)c2)on1)N1CCN(C(c2ccccc2)c2ccccc2)CC1,787,3.2% (inactive),-5.2% (inactive),96.8%,-70.7% (inactive),116%,-0.601 (inactive),-3.2e-05 (inactive),0.00689 (inactive),11% (inactive),25.8% (inactive)
Nc1nnn(Cc2ccccc2)n1,885,8.7% (inactive),5.4% (inactive),114%,-20.6% (inactive),114%,-0.566 (inactive),-2.4e-05 (inactive),0.00494 (inactive),0.136% (inactive),99.3% (active)
COc1ccc(C(=O)c2ccc(OC)c(N)c2)cc1N,298,-11.7% (inactive),-64.9% (inactive),3.2%,-187% (inactive),111%,-0.465 (inactive),-7.4e-05 (inactive),0.00541 (inactive),35% (inactive),27.2% (inactive)
Cc1ccc(C(=O)CSc2n[nH]c(-c3ccco3)n2)cc1C,397,0.7% (inactive),-8.3% (inactive),113%,11.3% (inactive),106%,-0.479 (inactive),1.8e-05 (inactive),0.00302 (inactive),0.966% (inactive),10.8% (inactive)
CCN(CC)CCCn1c(=S)[nH]c2cc(Cl)ccc2c1=O,353,-0.2% (inactive),7.4% (inactive),100%,6.9% (inactive),97.4%,-0.514 (inactive),-0.000206 (active),0.00373 (inactive),12.1% (inactive),21.3% (inactive)
Cn1nc(C(=O)NC2CCCCCC2)ccc1=O,348,-4.6% (inactive),14% (inactive),105%,-2.2% (inactive),121%,-0.608 (inactive),-2.1e-05 (inactive),0.00579 (inactive),9.51% (inactive),11.7% (inactive)
N#CCCn1ccc(NC(=O)c2ccc(Cl)cc2)n1,444,-6.3% (inactive),13.4% (inactive),100%,-23% (inactive),131%,-0.477 (inactive),-6.3e-05 (inactive),0.00607 (inactive),-18.1% (inactive),-11.6% (inactive)
O=C(NCCN1C(=O)C2C3C=CC(C3)C2C1=O)N1CCCCC1 (centres undefined),584,-7.6% (inactive),0.9% (inactive),104%,3.5% (inactive),99.5%,-0.604 (inactive),-3.7e-05 (inactive),0.00723 (inactive),-6.07% (inactive),20.6% (inactive)
